Compound activity from PubChem.
This is a sample that favours compounds with a hit; in the whole collection about 21% have one here.
Pf growth 48h: P. falciparum growth inhibition at 48 hours (one generation) | P. falciparum luciferase growth in erythrocytes, 48 h | actives 5.9% (n = 310,000) | Potency, µM (top dose mostly 28.7 µM), for the others: top-dose activity change, negative = inhibition, most hits filed as inhibitors; note: potency is the fitted concentration of half-maximal effect; % is set by controls: 0 for no effect and ±100 for the full control effect
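Firefly luciferase activity from engineered P. falciparum reports growth; inhibitors lower the luminescent signal. Cultures contained 2% hematocrit erythrocytes at 0.1% final parasitemia.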
CHX counter: counter-screen for Shiga toxin inhibitors: cycloheximide protein synthesis inhibition; cell reporter, cycloheximide protein synthesis inhibition counterscreen; max response, %; actives 12% (n = 300,000); in the data active = max response mostly above about 13%, no sharp cut-off; inactive = mostly below about 14%; note: read at 38.3 µM for the half of the compounds with a filed dose; 0% is about no effect
Shiga toxin inh: Shiga toxin inhibition; Vero cells, Shiga toxin protein synthesis inhibition reporter; inhibition, % at 38.7 µM; actives 9.2% (n = 290,000); in the data active = inhibition mostly above about 28%, no sharp cut-off; inactive = mostly below about 43%; note: 0% is about no effect
NS1 inh: blocks influenza NS1 protein function. actives 0.4% (n = 270,000). Potency, µM (doses to about 46.1 µM), inactives show at the top dose activity, positive = more growth. AID 2326; calls by dose curve; note: potency is the fitted concentration of half-maximal effect; actives are rising curves; nearly all actives have a fitted effect of over 50% in size
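Growth recovery, yeast-based: influenza A NS1 expressed in S. cerevisiae causes slow growth, and suppressors are detected by OD600. The parent strain without NS1 is used as positive control.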
Sm TGR inh: inhibitors of Schistosoma mansoni thioredoxin glutathione reductase; Q962Y6; purified TGR, DTNB reduction, TNB absorbance 405 nm; Potency, µM (series often up to 114 µM), for the others: at the top dose activity change, negative = inhibition, actives largely listed as inhibitors; actives 3% (n = 360,000); note: potency is the fitted concentration of half-maximal effect; % is set by controls: 0 for no effect and ±100 for the full control effect; nearly all actives have a fitted effect of over 60% in size
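First, TGR (20 nM dispensed) and NADPH were mixed with compound. Second, a 15 min room-temperature incubation followed. Third, further NADPH and then DTNB were added to start the reaction. Finally, TNB absorbance was monitored kinetically.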
Pf growth 96h: P. falciparum growth inhibition at 96 hours. actives 6.9% (n = 320,000). P. falciparum luciferase reporter growth, 96 h. Potency, µM (doses to about 28.7 µM), inactives show at the top dose activity change, negative = inhibition, usual class: inhibitors; note: potency is the fitted concentration of half-maximal effect; % is set by controls: 0 for no effect and ±100 for the full control effect
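96 h incubation, 37 C, 5% CO2, of luciferase-reporter P. falciparum-infected RBCs (2% hematocrit, 0.05% parasitemia final) with test compounds; endpoint luminescence.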
Starred values were filed as active, the others as inactive; ? = inconclusive; · = not tested or not shown; + = active, no number. Unless noted, calls come from the whole dose curve; as a rule, active = well fitted curve in the direction sought with a large enough effect; inconclusive = small, poorly fitted or top-dose-only effect, or another doubt; inactive = no such curve, though single readings can be large; an effect the other way counts as inactive or inconclusive.

SMILES	Pf growth 48h	CHX counter	Shiga toxin inh	NS1 inh	Sm TGR inh	Pf growth 96h
Cc1ccc(/C=C/C(=O)c2ccc(N3CCOCC3)cc2)s1	234%	27*	83	·	0%	208%
CCCCCC(=O)Nc1cc(S(=O)(=O)N2CCCCC2)ccc1N1CCOCC1	13µM*	-3	-1	5%	-12%	?
COc1cc(NC(=O)CN(C)CCOc2ccccc2)c(C)cc1[N+](=O)[O-]	12µM*	-1	-5	-4%	-36%	?
CCOC(=O)CN(C)C(=O)CCc1nnc(-c2ccsc2)o1	-24%	-3	-7	11%	2%	?
COc1ccc(NS(=O)(=O)c2ccc(O)c(NC(=O)c3cc4c(C)nn(-c5ccc(F)cc5)c4s3)c2)cc1	41%	-5	-15	4%	7%	?
N#CC1=C(N)Oc2cc(N)ccc2C1c1cccc(F)c1 (stereo not drawn)	6%	-1	-6	3%	-19%	131%
S=C(Nc1ccccc1Cl)Nc1ccc(Cl)cc1Cl	27%	1	10	-1%	25µM*	?
Oc1ccc(O)cc1	-12%	·	·	-6%	·	?
Cc1cccc(-c2noc(CCc3ccccc3)n2)c1	·	40*	81*	-19%	4%	8%
OC1OC[C@@H](O)[C@@H](O)[C@@H]1O (stereo partly drawn)	·	-5	-13	·	·	·
CC1(C)CC(=O)C(C=NCCN2CCN(C(=O)CCl)CC2)=C(O)C1	?	-1	19	4%	18µM*	?
CCCNC(=O)C(=O)NCC(c1ccc2c(c1)OCO2)N1CCOCC1 (stereo not drawn)	·	·	·	·	0%	·
COc1ccccc1C(=O)C1CCCN(Cc2cn[nH]c2C2CCCCC2)C1 (stereo not drawn)	?	-3	-1	3%	12%	1%
CC(=O)c1ccc(Sc2ccc(C(C)=O)cc2)cc1	47%	37*	40*	9%	3%	?
CC1C(=O)N2CCCc3cc(S(=O)(=O)N4CCN(c5ccccc5F)CC4)cc1c32 (stereo not drawn)	12µM*	1	-3	25%	7%	20%
CN(C(=O)c1ccc(NC(=O)Cc2cccc(NC(=O)C3CCN(C(=O)C4CCCCC4)CC3)c2)cc1)C1CCCC1	?	·	·	·	-2%	?
CN(C)S(=O)(=O)c1cccc(NC(=O)COc2cccc(C#N)c2)c1	22%	12	3	0%	7%	8%
O=C(O)c1ccccc1NS(=O)(=O)c1ccc2ccccc2c1	7%	33*	64	?	4%	17%
CC(=O)NCCc1nc2cc(NC(=O)Nc3ccccc3)ccc2n1C	126%	1	4	1%	6%	182%
CN1CCN(NC(=O)Nc2ccc(Br)cc2Cl)CC1	-22%	16*	38	1%	1%	46%
CCN(CC)c1ccc(/C=N/Nc2nc3ccccc3[nH]2)c(O)c1	·	52*	100*	-62%	-2%	1.2µM*
COc1cccc(NC(=O)c2sc3nc(N4CCOCC4)c4c(c3c2N)CCCC4)c1	-12%	25*	30*	28%	-26%	?
COc1ccc(NC(=O)NCCN2C(=O)C3C4C=CC(C4)C3C2=O)cc1 (stereo not drawn)	94%	32*	60*	5%	4%	12µM*
COC(=O)c1[nH]c2ccc(Cl)cc2c1NC(=O)C1CC1	-2%	-5	-16	-6%	9%	9%
COc1ccccc1N1CSC2=C(C#N)C(c3ccc(SC)cc3)CC(=O)N2C1 (stereo not drawn)	·	-3	-9	18%	?	-4%
SMILES	Pf growth 48h	CHX counter	Shiga toxin inh	NS1 inh	Sm TGR inh	Pf growth 96h
CCOC(=O)N1CCN(C(=O)C2CCN(S(=O)(=O)c3ccc(OCC)cc3)CC2)CC1	0%	0	-7	-5%	1%	44%
COc1ccc(NC(=O)c2ccc(OC(F)F)cc2)cc1Cl	202%	47*	+	-22%	4%	230%
O=C(N/N=C/c1ccc(-c2ccccc2[N+](=O)[O-])o1)c1cncc(Br)c1	2%	1	-2	-30%	-14%	14%
C[C@@H](C(=O)Nc1ccc2c(c1)OCCO2)n1c(=O)[nH]c2ccccc2c1=O	259%	49*	147*	0%	-1%	407%
Clc1nn2cnnc2c2ccccc12	-2%	1	-10	2%	3%	31%
O=Nc1c(-c2ccccc2)cc2ccccn12	4.7µM*	48*	130*	10%	-1%	9.3µM*
